Screening data from PubChem BioAssay.
SUMO Mot1 rescue = inhibitors of SUMOylation pathway: yeast Mot1-301 growth rescue | S. cerevisiae Mot1-301 growth rescue, ATP luminescence, 38.5C; percent above DMSO median, 100 means doubled | growth rescue, % at 18.8 µM | 320,000 compounds, 1% hits | AID 2716;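 active means every valid replicate shows activation above 250% relative to neutral control wells; inactive means the rest, any valid replicate at or below 250%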;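 further: OY570 slx delta 5 strain wells were the positive control but not used for scaling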
ALR inh = human ALR oxidase inhibition via reduced H2O2; P55789; purified ALR, DTT oxidation, H2O2 HRP-luminol luminescence; inhibition, % (test concentration not listed); 290,000 compounds, 3.8% hits;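 active means mean replicate inhibition above about 79%, with every replicate also reaching it, limit read from the data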
HIF activator = HIF pathway transcriptional activation | 300,000 compounds, 0.32% hits | activation, % at 7.5 µM (by protocol) | U2OS HRE-luciferase reporter, luminescence; normalized: DMSO 0%, desferrioxamine 100%;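 active means mean activation of at least 10% of the iron chelator positive control signal, with at least half of replicates also reaching 10%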
PfM18AAP inh-1 = blocks P. falciparum M18 aspartyl aminopeptidase. 290,000 compounds, 1.2% hits. inhibition, % at 7.35 µM. recombinant PfM18AAP, H-Glu-NHMec fluorogenic cleavage;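 active means inhibition above the campaign mean inhibition over all tested compounds plus 3 SD, cut at about 28% in these data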;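 further: 0% = plate median of test compound wells and 100% = 2 mM ZnCl2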
PfM18AAP inh-2 = PfM18AAP inhibition, confirmation | shares compounds with PfM18AAP inh-1 | recombinant PfM18AAP, H-Glu-NHMec fluorogenic cleavage | 2,400 compounds, 28% hits | inhibition, % at 7.35 µM;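 active means mean inhibition over replicate wells above the hit cutoff set for the earlier primary screen, cut at about 29% in these data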;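 further: 0% = median of test compound wells and 100% = 2 mM ZnCl2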
CTSL1 counter = Cathepsin L (human) inhibition, confirmation. shares compounds with PfM18AAP inh-1. purified cathepsin L1, Z-Leu-Arg-MCA fluorescence. inhibition, % at 5.96 µM. 2,400 tested, under 10 active. AID 2178;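 active means average inhibition across replicates above the hit cutoff set in the earlier primary screen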;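 further: 0% = median of test compound wells and 100% = Z-Phe-Ala-diazomethylketone 1 µM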
Target sequence (P07711 whole entry, looked up): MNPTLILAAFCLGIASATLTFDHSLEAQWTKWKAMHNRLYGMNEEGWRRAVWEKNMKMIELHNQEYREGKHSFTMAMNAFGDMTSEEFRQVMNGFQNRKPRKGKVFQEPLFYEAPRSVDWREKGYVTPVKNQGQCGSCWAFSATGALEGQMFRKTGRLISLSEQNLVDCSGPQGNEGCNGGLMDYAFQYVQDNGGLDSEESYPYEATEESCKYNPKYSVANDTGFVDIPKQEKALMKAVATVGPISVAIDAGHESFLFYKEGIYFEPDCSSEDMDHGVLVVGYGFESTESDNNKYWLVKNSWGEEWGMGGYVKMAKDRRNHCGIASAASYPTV
Starred values were filed as active, the others as inactive; u = inconclusive; x = no result given. Shown are actives, neighbours in structure and some others; about 5.3% of the full set was active somewhere.

SMILES	SUMO Mot1 rescue	ALR inh	HIF activator	PfM18AAP inh-1	PfM18AAP inh-2	CTSL1 counter
CCOCCCn1c(SCC(=O)Nc2ccc(NC(C)=O)cc2)nc2ccccc2c1=O	2	-5	1	-3	x	x
O=C(NNC(=O)C12CC3CC(CC(C3)C1)C2)c1csc(N2CCOCC2)n1	-20	-2	0	x	x	x
CC(c1ccccc1)n1c(N2CCN(C)CC2)nc2c1c(=O)[nH]c(=O)n2C (stereo not given)	-20	-7	-35	-5	x	x
NC(=O)NNc1ncc(C(F)(F)F)cc1Cl	-6	u	-1	45*	36*	-5
CCCNC(=O)CN1CCC(c2nc3ccccc3[nH]2)CC1	24	-2	0	-4	x	x
Cc1ccc(-c2csc(N/N=C/c3ccco3)n2)c(C)c1	15	-7	0	33*	-60	2
Oc1ccc(-c2csc(Nc3cccc4ccccc34)n2)cc1O	3	73	1	55*	25	-13
Oc1ccccc1NCC(O)Cn1ccc2ccccc21 (stereo not given)	-8	u	0	56*	18	1
CCN(CC)c1ccc(N=CN2CCOCC2)cc1	-22	98*	1	34*	-28	0
Cn1c(-c2ccc(Cl)cc2)cnc1NCc1cc2c(cc1[N+](=O)[O-])OCO2	-1	26	0	14	x	x
Cc1csc(SCC(=O)Nc2ccccc2)n1	130	25	3	0	x	x
CC(C)Cc1nnc(NC(=O)c2ccc3c(c2)OCCO3)s1	2	-5	x	x	x	x
CC(=O)N1CCc2c(sc(NC(=O)C3CC3)c2-c2nc3ccccc3s2)C1	153	-14	0	34*	-29	-2
Cc1ccc(COc2ccsc2-c2n[nH]c(=S)n2C)cc1	-5	5	1	7	x	x
Cc1[nH]n(-c2ccccc2)c(=S)c1C=NCCCN=Cc1c(C)[nH]n(-c2ccccc2)c1=S	-9	5	-1	59*	-4	1
O=c1c2ccccc2n2c(=S)[nH]nc2n1-c1ccccc1	-27	48	-1	45*	19	-5
Nc1c(C(=O)Nn2cnnc2)cc([N+](=O)[O-])cc1[N+](=O)[O-]	11	-18	0	63*	56*	4
NNC(=S)Nc1cc(S(=O)(=O)N2CCOCC2)ccc1N1CCOCC1	2	11	0	40*	14	-8
CC/C(=N\NC(N)=O)c1ccc(OC(F)F)cc1	-27	x	0	-9	x	x
Cc1sc2nc(SCC(=O)Nc3ccc(S(N)(=O)=O)cc3)[nH]c(=O)c2c1C	37	-12	0	-4	x	x
O=c1c2ccccc2nc2n1CCC2	2	1	0	46*	17	-10
COc1ccc(NC(=O)C(=O)NCC(=O)Nc2cc(OC)ccc2OC)cc1	2	-14	0	-4	x	x
O=C(NC(=S)Nc1ncccn1)c1ccccc1Cl	-1	11	1	-1	x	x
O=S(=O)(Nc1ncn[nH]1)c1ccc2ccccc2c1	-10	-5	-1	51*	41*	-2
COCCSc1ccccc1C(=O)NCCCn1ccnc1	9	-3	0	36*	-25	-1
SMILES	SUMO Mot1 rescue	ALR inh	HIF activator	PfM18AAP inh-1	PfM18AAP inh-2	CTSL1 counter
C[n+]1ccccc1/C=C1\Sc2ccccc2N1CCO	-22	70	0	7	x	x
CN1CCN(CCC(=O)N2c3ccccc3Sc3ccc(C(F)(F)F)cc32)CC1	9	21	x	-4	x	x
CCC(C)c1ccccc1N1CC(C(=O)Nc2ccccc2N2CCCC2)CC1=O (stereo not given)	-11	71	0	21	x	x
O=C1NCCCC2c3c(cc(Br)c(O)c3Br)OC12N1CCCCC1 (stereo not given)	-3	99*	0	51*	-93	3
Cc1cccc(C)c1NC(=S)NCCc1ccc(O)c(O)c1	10	60	0	73*	50*	-7
O=C(NCc1n[nH]c(=S)n1-c1cccc(C(F)(F)F)c1)c1ccco1	-1	20	0	34*	-10	-5
CCc1ccccc1-n1ncc(C(=O)Nc2ccccc2OC)c1C	17	7	-3	2	x	x
CC(=NNC(=O)CSc1nc2ccccc2o1)c1ccco1	0	7	x	x	x	x
CCn1c2ccccc2c2cc(NC(=O)COC(=O)c3ccc(NC(=O)CC#N)cc3)ccc21	-15	-4	0	x	x	x
CCN(CC)S(=O)(=O)c1ccc(C(=O)Nn2cnnc2)cc1	-17	-20	0	81*	75*	7
Cc1ccc(S(=O)(=O)NCC(C)n2nc(C)cc2C)cc1 (stereo not given)	-3	x	0	-6	x	x
